Results: PubChem BioAssay (Tox21)
Values joined by “and” are separate entries in the source; they are usually repeats but may differ in a detail not shown here. Identical values can stand only once. Results filed as inconclusive are left out. Where a call stands in place of a potency, no number is given. The source holds several records for some structures; these can differ, active in one and inactive in another. Active and inactive are the calls of the source. Unless noted, the call rests on the fitted dose curve; in most records, active means well fitted curve in the direction sought with a large enough effect in the repeat runs; inconclusive means weak or mixed curves; inactive means no such curve, though single readings can be large; an effect the other way counts as inactive or inconclusive.

Key:
[1] = biological target: Retinoic acid receptor RXR-alpha (Homo sapiens) (UniProt P19793); experiment: qHTS assay to identify small molecule agonists of the RXR signaling pathway (AID 1159527; calls by dose curve; further: nearly all actives have a fitted effect of over 35% in size)
Chain of Retinoic acid receptor RXR-alpha (Homo sapiens) (P19793 whole entry, looked up): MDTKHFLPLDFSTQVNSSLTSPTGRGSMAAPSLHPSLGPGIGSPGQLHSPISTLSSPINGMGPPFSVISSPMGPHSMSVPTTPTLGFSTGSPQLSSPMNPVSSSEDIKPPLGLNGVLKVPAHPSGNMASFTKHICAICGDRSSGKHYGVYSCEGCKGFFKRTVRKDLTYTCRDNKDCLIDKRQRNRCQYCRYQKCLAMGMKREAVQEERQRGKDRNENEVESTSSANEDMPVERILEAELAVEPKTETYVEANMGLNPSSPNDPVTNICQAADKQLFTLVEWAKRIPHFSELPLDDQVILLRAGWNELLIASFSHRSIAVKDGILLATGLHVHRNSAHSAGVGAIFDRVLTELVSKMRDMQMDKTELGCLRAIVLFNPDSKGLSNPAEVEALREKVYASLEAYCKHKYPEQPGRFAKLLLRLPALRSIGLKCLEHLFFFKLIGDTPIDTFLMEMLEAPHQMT
In short: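 Read-out: beta-lactamase FRET ratio (405 nm excitation, 460 and 530 nm emission) after 2 hr substrate loading at room temperature. Cells were RXR-alpha-UAS-bla HEK 293T treated with compounds for 16 hr in 2% charcoal-stripped FBS medium.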

[2] = qHTS assay to identify small molecule agonists of the RXR signaling pathway - cell viability counter screen (AID 1159529); further: nearly all actives have a fitted effect of over 50% in size; further: potency means the concentration at half of the fitted maximal effect
In short: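 HEK 293T RXRa-bla cells, 2% CS-FBS; 5 h settle; cpd 16 h 37 C, 5% CO2; CellTiter-Glo 30 min RT, luminescence. Tetraoctyl ammonium bromide as positive control.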

[3] = qHTS assay to identify small molecule antagonists of the retinoid acid receptor (RAR) signaling pathway - cell viability counter screen (AID 1159551); further: nearly all actives have a fitted effect of over 35% in size
In short: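 C3RL4 RARE-luciferase line; cpds + retinol 1 uM final, 6 h, 37 C/5% CO2; CellTiter-Glo ATP luminescence, 30 min RT.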

[4] = qHTS assay to identify small molecule antagonists of the estrogen related receptor (ERR) signaling pathway from Tox21 library - cell viability counter screen (AID 1224834); further: nearly all actives have a fitted effect of over 30% in size; further: potency means the concentration at half of the fitted maximal effect
In short: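 Multiplexed viability counter screen in ERR cells: 17.5 h compound exposure at 37 C, CellTiter-Fluor added, 30 min at 37 C/5% CO2, fluorescence read.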

[5] = qHTS assay to identify small molecule agonists of the constitutive androstane receptor (CAR) signaling pathway - cell viability counter screen (AID 1224836); further: nearly all actives have a fitted effect of over 45% in size
In short: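 HepG2-CYP2B6-hCAR, 2500 cells/well, 4 h pre-incubation; cpd 15 conc + PK11195 0.75 uM final; 23 h, 37 C/5% CO2; CellTiter-Fluor, fluorescence.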

[6] = qHTS assay to identify small molecule antagonists of the constitutive androstane receptor (CAR) signaling pathway - cell viability counter screen (AID 1224837); further: nearly all actives have a fitted effect of over 45% in size
In short: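 Read-out: CellTiter-Fluor fluorescence after 23 hr at 37 C/5% CO2. Cells: HepG2 double-stable for hCAR and CYP2B6-2.2kb. Compounds tested at 15 concentrations in the presence of CITCO, final concentration 50 nM.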

[7] = biological target: Nuclear receptor subfamily 1 group I member 3 (Homo sapiens) (UniProt Q14994); experiment: qHTS assay to identify small molecule antagonists of the constitutive androstane receptor (CAR) signaling pathway (AID 1224838);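 further: HepG2 cells stably expressing hCAR with CYP2B6 luciferase reporter stimulated by CITCO; nearly all actives have a fitted effect of over 40% in size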; further: potency means the concentration at half of the fitted maximal effect
Chain of Nuclear receptor subfamily 1 group I member 3 (Homo sapiens) (Q14994 whole entry, looked up): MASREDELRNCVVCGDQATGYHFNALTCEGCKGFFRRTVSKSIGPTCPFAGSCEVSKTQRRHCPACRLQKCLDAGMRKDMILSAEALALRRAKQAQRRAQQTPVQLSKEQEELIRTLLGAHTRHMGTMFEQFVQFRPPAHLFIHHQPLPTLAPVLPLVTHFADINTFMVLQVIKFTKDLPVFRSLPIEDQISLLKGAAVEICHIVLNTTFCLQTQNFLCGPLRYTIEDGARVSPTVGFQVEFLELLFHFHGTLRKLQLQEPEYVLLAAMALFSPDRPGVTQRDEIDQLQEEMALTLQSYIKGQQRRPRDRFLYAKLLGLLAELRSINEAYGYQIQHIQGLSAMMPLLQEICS
In short: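 Read-out: ONE-Glo luciferase luminescence after 30 min at room temperature. HepG2-CYP2B6-hCAR double-stable cells, compounds in 15-point titration plus 50 nM CITCO final, 24 h at 37 C/5% CO2.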

[8] = biological target: Nuclear receptor subfamily 1 group I member 3 (Homo sapiens) (UniProt Q14994); experiment: qHTS assay to identify small molecule agonists of the constitutive androstane receptor (CAR) signaling pathway (AID 1224839); further: nearly all actives have a fitted effect of over 15% in size; further: potency means the concentration at half of the fitted maximal effect;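 on activation: HepG2 cells stably carrying human CAR and a CYP2B6 luciferase reporter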
In short: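 HepG2-CYP2B6-hCAR cells, 2500/well, 4 h pre-incubation; compounds 15 conc.; PK11195 0.75 uM final; 24 h, 37 C/5% CO2; ONE-Glo luciferase read.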

[9] = qHTS assay to identify small molecule antagonists of the estrogen related receptor signaling pathway with the pleiotropic PPARgamma coactivator (PGC) from Tox21 10K library - cell viability counter screen (AID 1224840; active means well fitted cell-killing curve with a large enough effect in the repeat runs, not every such curve was filed as active; further: nearly all actives have a fitted effect of over 40% in size; further: potency means the concentration at half of the fitted maximal effect)
In short: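 Fluorescence read-out of CellTiter-Fluor viability reagent, added after cells had been exposed to compound in DMSO for 17.5 h at 37 C; 30 min development at 37 C/5% CO2. Cells: PGC/ERR line, 2,000/well.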

[10] = qHTS assay to identify small molecule agonists of the hypoxia (HIF-1) signaling pathway - cell viability counter screen (AID 1224844; calls by dose curve; further: nearly all actives have a fitted effect of over 50% in size; further: potency means the concentration at half of the fitted maximal effect)
In short: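 CellTiter-Glo luminescence read-out, 30 min RT, taken in the same wells as the beta-lactamase HRE reporter assay; HRE-bla ME-180 cells, 0.5% dialyzed FBS, 17 hr compound treatment at 37C, 5% CO2.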

[11] = qHTS assay to identify small molecule agonists of H2AX (AID 1224845; active means well fitted activation curve with a large enough effect in the signal ratio in the repeat runs, not every such curve was filed as active; the % refers to the signal ratio)
In short: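 Wild-type CHO-K1 cells, plated overnight, exposed 3hr at 37C to 15 concentrations (0.76% DMSO final). Lysed, then HTRF anti-pH2AX (S139) cryptate and anti-H2AX-d2 antibodies, 24 hr room temperature; 665/620 nm emission read.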

[12] = qHTS assay to identify small molecule agonists of H2AX - cell viability counter screen (AID 1224847; calls by dose curve; further: nearly all actives have a fitted effect of over 30% in size; further: potency means the concentration at half of the fitted maximal effect; on activity change, negative = cytotoxicity: top concentration of the series differs between compounds)
In short: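 Cells plated first: CHO-K1, 1000 per well in 10% FBS medium, incubated overnight at 37C. Then 15-point compound titration added (final DMSO 0.76%) for 3 hr. Finally CellTiter-Glo added and luminescence read.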

[13] = qHTS assay to identify small molecule agonists of the hypoxia (HIF-1) signaling pathway (AID 1224846; active means well fitted activation curve with a large enough effect in the signal ratio in the repeat runs, not every such curve was filed as active; the % refers to the signal ratio)
In short: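 Beta-lactamase FRET read-out (CCF4-AM substrate) from ME-180 cells carrying an HRE-driven bla reporter, after 17 hrs compound exposure at 37C/5% CO2. Cells were seeded at 2,000 per well in 0.5% dialyzed FBS medium and preincubated 5 hrs.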

[14] = qHTS assay to identify small molecule antagonists of the estrogen related receptor signaling pathway with the pleiotropic PPARgamma coactivator (PGC) from Tox21 10K library (AID 1224841; call rule not given here; further: actives are mostly falling curves and most rising ones were filed inactive; nearly all actives have a fitted effect of over 50% in size)
In short: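 Luminescence read-out (One-Glo luciferase reagent, 30 min at room temperature) from PGC/ERR cells exposed to DMSO-dissolved test compounds for 18 h at 37 C; cells, 2,000 per well, had been preincubated 6 h before compound transfer.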

[15] = biological target: Thyrotropin receptor (Homo sapiens) (UniProt P16473); experiment: qHTS assay to identify small molecule agonists of the thyroid stimulating hormone receptor (TSHR) signaling pathway (AID 1224843; calls by dose curve; further: nearly all actives have a fitted effect of over 45% in size; further: potency means the concentration at half of the fitted maximal effect)
Chain of Thyrotropin receptor (Homo sapiens) (P16473 whole entry, looked up): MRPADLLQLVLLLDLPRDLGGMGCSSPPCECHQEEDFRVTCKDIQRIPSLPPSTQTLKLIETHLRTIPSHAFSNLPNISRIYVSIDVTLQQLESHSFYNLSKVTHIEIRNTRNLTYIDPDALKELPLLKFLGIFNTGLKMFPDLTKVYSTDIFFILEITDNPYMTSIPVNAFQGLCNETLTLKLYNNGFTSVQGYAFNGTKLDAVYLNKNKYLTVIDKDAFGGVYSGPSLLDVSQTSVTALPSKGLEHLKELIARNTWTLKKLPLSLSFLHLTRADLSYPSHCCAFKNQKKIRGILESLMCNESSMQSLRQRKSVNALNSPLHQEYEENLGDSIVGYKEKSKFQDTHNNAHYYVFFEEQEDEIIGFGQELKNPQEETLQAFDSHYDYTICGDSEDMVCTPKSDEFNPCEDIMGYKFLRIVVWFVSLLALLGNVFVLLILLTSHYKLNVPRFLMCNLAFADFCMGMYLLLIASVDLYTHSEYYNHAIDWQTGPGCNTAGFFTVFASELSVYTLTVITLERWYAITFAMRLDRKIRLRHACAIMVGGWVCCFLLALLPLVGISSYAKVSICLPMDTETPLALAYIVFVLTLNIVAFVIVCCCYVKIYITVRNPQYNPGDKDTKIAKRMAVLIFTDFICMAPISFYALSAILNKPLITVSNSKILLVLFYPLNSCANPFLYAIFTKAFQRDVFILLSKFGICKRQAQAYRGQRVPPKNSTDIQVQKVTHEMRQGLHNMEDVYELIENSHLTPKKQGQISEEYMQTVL
In short: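 HEK293/TSHR, 800 cells/well; cpd 30 min RT; add cAMP-d2 + anti-cAMP-cryptate, 1 h RT; fluorescence read on plate reader. 15-pt titration, n=3.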

[16] = qHTS assay to identify small molecule agonists of the retinoic acid receptor (RAR) signaling pathway (AID 1159553); details: C3RL4 RARE luciferase reporter, agonist, 6 h; activation: at 73.3 µM (top of the series) unless noted
In short: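 RARE-luc C3RL4 cells; overnight attachment 37 C/5% CO2; compound (DMSO) 6 hr; luciferase reagent, 30 min RT; luminescence read-out.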

[17] = biological target: Luciferin 4-monooxygenase (Photinus pyralis) (UniProt P08659); experiment: qHTS assay to identify small molecule inhibitors of firefly luciferase (AID 1224835); further: nearly all actives have a fitted effect of over 25% in size; further: potency means the concentration at half of the fitted maximal effect
Chain of Luciferin 4-monooxygenase (Photinus pyralis) (P08659 whole entry, looked up): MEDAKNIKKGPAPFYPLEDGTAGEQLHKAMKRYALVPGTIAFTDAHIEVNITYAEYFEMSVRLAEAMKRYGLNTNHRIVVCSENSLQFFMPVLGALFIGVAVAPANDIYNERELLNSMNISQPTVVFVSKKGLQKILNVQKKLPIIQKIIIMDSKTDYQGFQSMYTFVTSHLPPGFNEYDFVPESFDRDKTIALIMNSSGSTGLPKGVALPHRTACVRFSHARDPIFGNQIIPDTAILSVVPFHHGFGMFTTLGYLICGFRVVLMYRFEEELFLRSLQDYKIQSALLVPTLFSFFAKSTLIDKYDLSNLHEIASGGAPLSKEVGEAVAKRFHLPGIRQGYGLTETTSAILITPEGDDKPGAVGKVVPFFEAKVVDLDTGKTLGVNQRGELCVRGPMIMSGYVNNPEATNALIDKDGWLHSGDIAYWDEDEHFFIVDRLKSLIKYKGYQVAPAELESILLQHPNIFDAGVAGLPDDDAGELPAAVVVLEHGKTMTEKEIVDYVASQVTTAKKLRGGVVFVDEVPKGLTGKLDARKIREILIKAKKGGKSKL
In short: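 Biochemical qHTS: compounds run as interplate titrations against purified firefly enzyme, with D-luciferin and ATP each at its KM concentration. Light output recorded by CCD imaging.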

[18] = qHTS assay to identify small molecule antagonists of the retinoic acid receptor (RAR) signaling pathway (AID 1159552; further: nearly all actives have a fitted effect of over 50% in size)
In short: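 Cells of the C3RL4 line were seeded, incubated overnight, then dosed with compounds in DMSO followed immediately by retinol (1 uM final). Six hours later luciferase detection reagent went in; signal was measured after 30 min at RT.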

Row | Compound | Potency [1] | Potency [2] | outcome [3] | Potency [4] | Potency [5] | Potency [6] | Potency [7] | Potency [8] | Potency [9] | Potency [10] | Potency [11] | Potency [12] | activation [1] | activity change, negative = cytotoxicity [10] | outcome [13] | Potency [14] | Potency [15] | Potency [16] | Potency [17] | Potency [18]
1 | CN(C)[C@@H]1C(=O)C(C(N)=O)=C(O)[C@@]2(O)C(=O)C3=C(O)c4c(O)cccc4[C@@](C)(O)[C@H]3C[C@@H]12 | inactive | inactive | inactive | inactive | inactive | inactive | inactive | inactive | inactive | inactive | inactive | inactive |  |  |  |  |  |  |  | 
2 | C=C(C)CCl |  | inactive | inactive | inactive | inactive | inactive | inactive | inactive | inactive |  |  | inactive | 1.01% [at 6.98 µM] (inactive) | -1.52% [at 6.97 µM] (inactive) | inactive |  |  |  |  | 
3 | CC(C)(C)OOC(C)(C)C | inactive | inactive | inactive | inactive | inactive | inactive | inactive | inactive | inactive | inactive |  | inactive |  |  | inactive | inactive | inactive |  |  | 
4 | COC(=O)NS(=O)(=O)c1ccc(N)cc1 | inactive | inactive | inactive | inactive | inactive | inactive | inactive | inactive | inactive | inactive | inactive | inactive |  |  | inactive | inactive |  |  |  | 
5 | CCCC1COC(Cn2cncn2)(c2ccc(Cl)cc2Cl)O1 (stereo unspecified) |  | inactive | inactive | 49.4 µM (active) and 54.5 µM (active) | inactive |  | inactive | 62.3 µM (active) and 61.1 µM (active) | 61.1 µM (active) | inactive | inactive | 115 µM (active) |  |  | inactive |  |  | inactive | inactive | 
6 | CN(N=O)c1ccccc1 | inactive | inactive | inactive | inactive | inactive | inactive | inactive | inactive | inactive | inactive |  | inactive |  |  | inactive | inactive | inactive |  |  | 
7 | Oc1ccccc1Cl | inactive | inactive | inactive | inactive | inactive | inactive | inactive | inactive | inactive | inactive |  | inactive |  |  | inactive |  | inactive |  |  | 
8 | Nc1c(Cl)c(Cl)nc(C(=O)O)c1Cl |  | inactive | inactive | inactive | inactive | inactive |  |  | inactive | inactive | inactive | inactive |  |  | inactive |  | inactive |  |  | 
9 | CCCCN(CC)C(=O)SCCC |  | inactive | inactive | inactive | inactive | inactive | inactive | inactive | inactive | inactive | inactive | inactive |  |  | inactive |  | inactive | inactive |  | inactive
10 | CCC[N+](=O)[O-] | inactive | 30.3 µM (active) and inactive | inactive | 26.8 µM (active) and inactive |  |  | 8.48 µM (active) and inactive | inactive | 37.9 µM (active) and inactive | 4.81 µM (active) and inactive |  | inactive |  |  | inactive |  | inactive |  | 34.9 µM (active) and inactive | 
11 | C[C@]12CC[C@H]3[C@@H](CC[C@@]45O[C@@H]4C(O)=C(C#N)C[C@]35C)[C@@H]1CC[C@@H]2O |  | inactive | inactive | inactive | inactive | inactive | inactive | inactive | inactive | inactive | inactive | inactive |  |  | inactive |  | inactive |  | inactive | 
12 | CC(Oc1ccc(Cl)cc1Cl)C(=O)O (stereo unspecified) |  | inactive | inactive | inactive | inactive | inactive |  |  | inactive | inactive |  | inactive |  |  | inactive |  |  | inactive | inactive | inactive
13 | CCNc1nc(NC(C)(C)C)nc(SC)n1 |  | inactive and 49 µM (active) | inactive | inactive | inactive | inactive |  |  | inactive | inactive | inactive | inactive |  |  | inactive |  |  | inactive |  | inactive
14 | c1ccc2c(c1)oc1ccccc12 |  | inactive | inactive | inactive | inactive | inactive | inactive | inactive | inactive | inactive | inactive | inactive |  |  | inactive |  |  |  |  | 
15 | CCOP(=S)(OCC)Oc1cnc2ccccc2n1 |  | inactive | inactive | inactive | inactive | inactive | inactive | inactive and 30.6 µM (active) | inactive | inactive | inactive | inactive |  |  | inactive |  | inactive | inactive | inactive | 
16 | CCCN(CCC)c1c([N+](=O)[O-])cc(C(F)(F)F)cc1[N+](=O)[O-] |  | inactive | inactive | inactive | inactive | inactive | inactive | inactive | inactive | inactive | inactive | inactive |  |  | inactive |  | 10.8 µM (active) and 12.2 µM (active) |  |  | 
17 | COC(=O)c1ccccc1N |  | inactive | inactive | inactive | inactive | inactive | inactive | inactive | inactive | inactive |  | inactive |  |  | inactive | inactive |  |  | inactive | 
